Calls of active or inactive are those of the source.
Key:
[1] = small molecules captured by biotinylated probe aFSTL3 – biochemical, small-molecule microarray, fluorescence 635/667, stem cell growth factor project, primary screen (AID 1064); conditions: higher = more signal;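 further: measures binding of the biotinylated anti-FSTL3 antibody to printed compounds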
[2] = binders from COS7 lysate, DM2A8 probe, primary screen, torsin A project, cell lysate, small-molecule microarray, fluorescence 635/667 (AID 1065); conditions: higher = more signal, COS7 lysate expressing mutant human TOR1A
[3] = small molecules captured by biotinylated probe aFGF2 – biochemical, small-molecule microarray, fluorescence 635/667, stem cell growth factor project, primary screen (AID 1067); conditions: higher = more signal;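 further: measures binding of biotinylated aFGF2 protein to printed compounds on slides; z-score merges feature fluorescence and signal-to-noise across triplicate slides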
[4] = small molecules captured by biotinylated probe aFGF10 – biochemical, small-molecule microarray, fluorescence 635/667, stem cell growth factor project, primary screen (AID 1071); conditions: higher = more signal;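 further: score merges 667 nm spot intensity and signal to noise from triplicate slides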
[5] = biological target: Neurogenic locus notch homolog protein 2 (Homo sapiens) (UniProt Q04721); test: small molecules binding Notch2 protein – biochemical, small-molecule microarray, 635 nm fluorescence, stem cell growth factors, primary screen (AID 1073); conditions: higher = more signal
[6] = biological target: Pro-neuregulin-1, membrane-bound isoform (Homo sapiens) (UniProt Q02297); test: small molecules binding neuregulin-1 protein – biochemical, small-molecule microarray, fluorescence 635/667, psychiatric disease protein project, primary screen (AID 1075); conditions: NRG1 binding, 635 nm fluorescence, higher = more signal;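 further: score combines 667 nm spot fluorescence with signal to noise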
[7] = system: Neuregulin-1 EGF-like domain; test: small molecules binding NRG1 EGF domain – biochemical, small-molecule microarray, 635 nm fluorescence, primary screen (AID 1081); conditions: higher = more signal;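 further: binding of the protein to compounds printed on small-molecule microarray slides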
[8] = FRG1 expression reporter modulators in myotubes – cell-based, C2C12 myotubes, firefly/Renilla luciferase, luminescence, FRG1 inhibition for FSHD, primary screen (AID 1084); conditions: FRG1 promoter luciferase, higher = more signal, called active from +8 up or from −8 down
[9] = small molecules captured by biotinylated probe aFST – biochemical, small-molecule microarray, fluorescence 635/667, stem cell growth factor project, primary screen (AID 1086); conditions: higher = more signal;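 further: score merges 667 nm fluorescence with signal-to-noise of each printed compound spot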
[10] = binders of probe aHhip on microarray, primary screen, stem cell growth factor project, biochemical, small-molecule microarray, fluorescence 635/667 (AID 1087); conditions: higher = more signal;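 further: score merges spot fluorescence at 667nm with spot signal to noise ratio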
[11] = system: PRMT1 (protein arginine N-methyltransferase 1); test: small molecules binding arginine methyltransferase PRMT1 – biochemical, small-molecule microarray, 635 nm fluorescence, primary screen (AID 1088); conditions: higher = more signal;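 further: binding of Prmt1 protein to compounds spotted on small-molecule microarray slides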
[12] = growth effects on S. cerevisiae YJM789 – YJM789 clinical isolate, OD600, 24 h, basal, primary screen (AID 1089); conditions: higher = more signal, called active from +8 up or from −8 down;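 further: growth of clinical yeast isolate S. cerevisiae YJM 789 seeded 1000 cells per well; test concentration not given here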
[13] = S. pombe growth modifiers, basal conditions – strain 972, OD600, 24 h, no modulator, primary screen (AID 1090);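 further: basal condition with compound alone and no growth modifier present; test concentration not given here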; conditions: S. pombe 972 growth, higher = more signal, called active from +8 up or from −8 down
[14] = budding yeast growth modifiers under rapamycin – strain BY4716, OD600, 96 h, primary screen (AID 1091); further: test concentration not given here; conditions: S. cerevisiae BY4716 + rapamycin, higher = more signal, called active from +8 up or from −8 down
[15] = biological target: Torsin-1A-interacting protein 2 (Homo sapiens) (UniProt Q8NFQ8); test: small molecules binding lysate-expressed LULL1 – cell lysate, human LULL1 lysate, 635/667 nm fluorescence, primary screen (AID 1092); conditions: small-molecule microarray, hLULL1 lysate binding, 635 nm fluorescence; higher = more signal;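 further: probe is lysate of COS7 cells overexpressing human LULL1; score merges per-feature 667 nm fluorescence with signal-to-noise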
[16] = optical density change of DRC41 E. coli – strain DRC41, OD650, 24 h, E. coli filamentation project, primary screen (AID 1093);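 further: MC1000 strain lacking acrAB efflux and sulA so SOS filamentation is blocked; test concentration not given here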; conditions: E. coli DRC41 growth, higher = more signal, called active from +8 up or from −8 down
[17] = probe aLefty2 binding to arrayed compounds – biochemical, biotinylated probe, 635/667 nm fluorescence, primary screen (AID 1094); conditions: small-molecule microarray, higher = more signal;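 further: score merges spot fluorescence near 667 nm with spot signal-to-noise ratio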
[18] = system: Noggin (protein binding on small-molecule microarray); test: small molecules binding Noggin protein – biochemical, 635/667 nm fluorescence, primary screen (AID 1095); conditions: 635 nm fluorescence, higher = more signal;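 further: score merges 667 nm feature fluorescence with signal to noise over triplicate slides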
[19] = biological target: Neurogenic locus notch homolog protein 3 (Homo sapiens) (UniProt Q9UM47); test: small molecules binding NOTCH3 protein – biochemical, 635/667 nm fluorescence, primary screen (AID 1096); conditions: small-molecule microarray, 635 nm fluorescence, higher = more signal
[20] = probe aEGFR binding to arrayed compounds – biochemical, biotinylated probe, 635/667 nm fluorescence, primary screen (AID 1097); conditions: small-molecule microarray, higher = more signal;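 further: probe is a biotinylated anti-EGFR antibody binding compounds printed on slides; score combines fluorescence near 667 nm and signal to noise of each spot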

Chain of Neurogenic locus notch homolog protein 2 (Homo sapiens) (Q04721 whole entry, looked up, canonical isoform): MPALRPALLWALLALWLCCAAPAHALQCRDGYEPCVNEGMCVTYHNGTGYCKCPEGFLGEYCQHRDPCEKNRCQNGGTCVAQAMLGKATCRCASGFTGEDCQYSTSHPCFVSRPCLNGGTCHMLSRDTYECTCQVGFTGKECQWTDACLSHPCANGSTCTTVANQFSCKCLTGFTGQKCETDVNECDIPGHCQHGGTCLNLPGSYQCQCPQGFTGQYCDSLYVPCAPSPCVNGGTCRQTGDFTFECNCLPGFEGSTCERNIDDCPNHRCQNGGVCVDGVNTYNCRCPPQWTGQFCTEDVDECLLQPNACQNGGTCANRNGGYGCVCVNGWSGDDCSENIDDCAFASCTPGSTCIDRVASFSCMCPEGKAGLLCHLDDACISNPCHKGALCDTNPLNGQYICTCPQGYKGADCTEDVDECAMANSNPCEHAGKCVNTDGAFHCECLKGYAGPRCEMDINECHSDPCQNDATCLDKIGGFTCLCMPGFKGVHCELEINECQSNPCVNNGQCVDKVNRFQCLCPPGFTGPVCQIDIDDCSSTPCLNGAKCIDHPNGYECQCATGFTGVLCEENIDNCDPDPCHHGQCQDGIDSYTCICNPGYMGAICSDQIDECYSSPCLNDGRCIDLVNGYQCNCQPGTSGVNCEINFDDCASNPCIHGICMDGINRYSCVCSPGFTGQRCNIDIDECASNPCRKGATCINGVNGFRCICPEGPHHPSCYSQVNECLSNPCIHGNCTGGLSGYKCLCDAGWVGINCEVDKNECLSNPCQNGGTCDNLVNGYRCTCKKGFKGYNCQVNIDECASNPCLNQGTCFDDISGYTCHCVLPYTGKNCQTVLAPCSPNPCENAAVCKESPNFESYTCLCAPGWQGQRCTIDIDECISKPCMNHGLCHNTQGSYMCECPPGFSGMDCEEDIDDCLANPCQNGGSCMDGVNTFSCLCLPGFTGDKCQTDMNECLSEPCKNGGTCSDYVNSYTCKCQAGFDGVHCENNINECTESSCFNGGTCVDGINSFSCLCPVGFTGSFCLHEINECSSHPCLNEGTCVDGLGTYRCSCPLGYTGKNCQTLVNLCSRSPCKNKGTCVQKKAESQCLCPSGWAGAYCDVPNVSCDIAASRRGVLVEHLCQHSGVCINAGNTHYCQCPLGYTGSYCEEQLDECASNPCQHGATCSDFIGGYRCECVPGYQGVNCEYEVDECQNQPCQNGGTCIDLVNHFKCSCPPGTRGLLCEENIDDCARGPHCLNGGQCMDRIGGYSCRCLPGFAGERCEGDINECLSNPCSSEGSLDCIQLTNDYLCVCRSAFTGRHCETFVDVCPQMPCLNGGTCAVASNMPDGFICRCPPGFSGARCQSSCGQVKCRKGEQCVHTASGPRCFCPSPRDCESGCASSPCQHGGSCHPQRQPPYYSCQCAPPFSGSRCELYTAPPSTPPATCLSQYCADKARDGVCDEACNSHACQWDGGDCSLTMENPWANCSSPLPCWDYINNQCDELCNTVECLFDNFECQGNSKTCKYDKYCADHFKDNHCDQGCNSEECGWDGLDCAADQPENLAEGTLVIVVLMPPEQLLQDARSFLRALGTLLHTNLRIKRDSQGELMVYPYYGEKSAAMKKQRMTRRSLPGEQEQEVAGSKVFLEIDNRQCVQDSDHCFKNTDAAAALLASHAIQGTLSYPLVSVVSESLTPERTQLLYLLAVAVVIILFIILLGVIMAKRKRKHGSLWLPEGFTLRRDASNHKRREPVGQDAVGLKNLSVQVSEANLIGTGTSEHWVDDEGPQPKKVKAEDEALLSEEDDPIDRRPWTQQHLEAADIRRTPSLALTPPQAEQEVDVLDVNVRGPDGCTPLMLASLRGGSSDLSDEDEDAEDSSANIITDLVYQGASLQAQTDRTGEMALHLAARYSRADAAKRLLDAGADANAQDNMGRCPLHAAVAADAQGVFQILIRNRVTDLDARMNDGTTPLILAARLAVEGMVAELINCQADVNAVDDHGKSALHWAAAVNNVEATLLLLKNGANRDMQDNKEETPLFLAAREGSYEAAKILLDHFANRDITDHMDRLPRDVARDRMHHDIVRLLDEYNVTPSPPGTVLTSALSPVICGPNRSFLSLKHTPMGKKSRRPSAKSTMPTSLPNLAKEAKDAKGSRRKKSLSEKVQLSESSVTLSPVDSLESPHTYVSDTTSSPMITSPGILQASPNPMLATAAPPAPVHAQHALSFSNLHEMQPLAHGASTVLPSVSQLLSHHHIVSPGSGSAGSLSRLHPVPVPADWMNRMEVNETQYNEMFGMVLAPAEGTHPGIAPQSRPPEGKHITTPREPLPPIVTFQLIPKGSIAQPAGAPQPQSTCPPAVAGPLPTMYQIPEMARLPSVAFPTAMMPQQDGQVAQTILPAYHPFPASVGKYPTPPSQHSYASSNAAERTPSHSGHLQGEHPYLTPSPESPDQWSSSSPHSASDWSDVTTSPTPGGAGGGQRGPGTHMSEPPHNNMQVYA
Chain of Neurogenic locus notch homolog protein 3 (Homo sapiens) (Q9UM47 whole entry, looked up): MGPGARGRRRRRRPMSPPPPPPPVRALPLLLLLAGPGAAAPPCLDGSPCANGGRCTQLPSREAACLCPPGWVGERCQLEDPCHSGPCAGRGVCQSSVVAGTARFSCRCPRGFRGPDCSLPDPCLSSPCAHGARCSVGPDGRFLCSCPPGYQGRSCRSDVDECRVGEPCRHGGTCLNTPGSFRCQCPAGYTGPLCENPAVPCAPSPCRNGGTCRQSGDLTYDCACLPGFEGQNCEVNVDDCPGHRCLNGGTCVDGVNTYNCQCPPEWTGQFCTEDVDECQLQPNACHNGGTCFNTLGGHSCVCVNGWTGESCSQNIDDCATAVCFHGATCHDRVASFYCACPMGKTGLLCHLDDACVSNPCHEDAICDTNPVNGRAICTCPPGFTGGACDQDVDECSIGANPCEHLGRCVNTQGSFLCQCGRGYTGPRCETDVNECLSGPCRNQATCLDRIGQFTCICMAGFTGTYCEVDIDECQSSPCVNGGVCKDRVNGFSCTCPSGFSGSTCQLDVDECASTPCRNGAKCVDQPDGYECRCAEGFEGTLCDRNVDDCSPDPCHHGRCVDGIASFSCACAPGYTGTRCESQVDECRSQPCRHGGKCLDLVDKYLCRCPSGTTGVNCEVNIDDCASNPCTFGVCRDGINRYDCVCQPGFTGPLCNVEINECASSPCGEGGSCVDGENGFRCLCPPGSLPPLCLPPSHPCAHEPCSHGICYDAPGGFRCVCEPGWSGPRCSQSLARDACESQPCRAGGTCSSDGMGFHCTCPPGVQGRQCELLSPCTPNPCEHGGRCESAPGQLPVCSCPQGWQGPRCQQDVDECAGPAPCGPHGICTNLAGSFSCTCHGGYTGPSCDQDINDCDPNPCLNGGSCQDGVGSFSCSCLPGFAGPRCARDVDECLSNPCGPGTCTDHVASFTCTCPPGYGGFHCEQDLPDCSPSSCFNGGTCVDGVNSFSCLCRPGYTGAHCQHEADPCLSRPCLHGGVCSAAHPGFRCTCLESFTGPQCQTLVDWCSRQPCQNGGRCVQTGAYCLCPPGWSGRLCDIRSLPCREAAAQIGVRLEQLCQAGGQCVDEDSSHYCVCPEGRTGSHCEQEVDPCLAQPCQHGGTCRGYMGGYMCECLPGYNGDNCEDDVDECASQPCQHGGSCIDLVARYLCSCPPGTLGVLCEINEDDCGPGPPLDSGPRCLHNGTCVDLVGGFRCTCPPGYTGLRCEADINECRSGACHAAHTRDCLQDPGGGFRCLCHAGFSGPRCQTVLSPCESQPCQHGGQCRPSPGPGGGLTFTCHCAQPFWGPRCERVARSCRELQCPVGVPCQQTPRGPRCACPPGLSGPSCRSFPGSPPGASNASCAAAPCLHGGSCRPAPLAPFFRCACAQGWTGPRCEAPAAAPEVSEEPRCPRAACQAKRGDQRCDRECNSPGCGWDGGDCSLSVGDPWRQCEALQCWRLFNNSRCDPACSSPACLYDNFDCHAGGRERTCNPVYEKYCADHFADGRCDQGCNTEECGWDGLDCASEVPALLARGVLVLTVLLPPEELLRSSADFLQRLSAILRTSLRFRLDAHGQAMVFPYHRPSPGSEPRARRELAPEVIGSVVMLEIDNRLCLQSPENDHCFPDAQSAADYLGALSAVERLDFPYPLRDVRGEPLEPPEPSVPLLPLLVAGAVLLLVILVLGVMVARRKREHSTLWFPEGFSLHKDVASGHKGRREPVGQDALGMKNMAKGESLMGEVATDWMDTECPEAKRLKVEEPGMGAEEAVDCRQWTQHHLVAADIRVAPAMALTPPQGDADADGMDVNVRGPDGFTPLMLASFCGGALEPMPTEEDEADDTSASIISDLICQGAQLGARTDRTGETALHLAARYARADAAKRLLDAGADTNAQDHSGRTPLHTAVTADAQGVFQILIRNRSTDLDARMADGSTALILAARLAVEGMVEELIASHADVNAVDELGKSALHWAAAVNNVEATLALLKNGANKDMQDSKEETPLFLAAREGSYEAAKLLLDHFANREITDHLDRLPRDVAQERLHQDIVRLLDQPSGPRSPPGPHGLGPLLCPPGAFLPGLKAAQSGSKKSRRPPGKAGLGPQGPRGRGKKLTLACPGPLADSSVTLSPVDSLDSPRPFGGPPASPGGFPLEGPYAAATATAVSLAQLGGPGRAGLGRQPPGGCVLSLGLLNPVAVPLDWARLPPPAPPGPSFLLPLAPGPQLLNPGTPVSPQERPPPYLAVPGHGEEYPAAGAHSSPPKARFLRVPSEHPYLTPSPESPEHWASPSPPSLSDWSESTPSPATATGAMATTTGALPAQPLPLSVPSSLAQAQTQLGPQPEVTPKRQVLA

Compound: C=CCOC(=O)[C@@H]1[C@H]2C(=O)O[C@H](c3ccccc3)[C@H](c3ccccc3)N2[C@H](c2ccc(OCCOC(=O)[C@H]3C[C@H]4C(=O)N[C@@H](CC(C)C)C(=O)N4[C@H]3c3cccc(OCCO)c3)cc2)[C@@]12C(=O)Nc1ccc(I)cc12
- composite z-score [1]: -0.187
- composite z-score [2]: 0.83
- composite z-score [3]: -0.0232
- composite z-score [4]: 0.81
- composite z-score [5]: 0.809
- composite z-score [6]: 0.71
- composite z-score [7]: 1.27
- z-score [8]: 1.6 (inactive)
- composite z-score [9]: 0.186
- composite z-score [10]: -0.0296
- composite z-score [11]: 1.53
- z-score [12]: 0.705 (inactive)
- z-score [13]: 0.492 (inactive)
- z-score [14]: 2.65 (inactive)
- composite z-score [15]: 2.66
- z-score [16]: 0.147 (inactive)
- composite z-score [17]: -0.0849
- composite z-score [18]: 1.58
- composite z-score [19]: 1.06
- composite z-score [20]: -0.0769

Compound: O=C1OCCC/C=C\[C@H]2OC34C=CCN(Cn5nnc6ccccc65)C(=O)[C@H]3N(CCCO)C(=O)[C@@H]4C12 (stereo not given in full)
- composite z-score [1]: 0.415
- composite z-score [2]: -0.652
- composite z-score [3]: -0.017
- composite z-score [4]: -1
- composite z-score [5]: -0.936
- composite z-score [6]: 0.995
- composite z-score [7]: 1.13
- z-score [8]: -0.126 (inactive)
- composite z-score [9]: -1.28
- composite z-score [10]: -0.271
- composite z-score [11]: 1.19
- z-score [12]: -0.57 (inactive)
- z-score [13]: 0.0555 (inactive)
- z-score [14]: -0.264 (inactive)
- composite z-score [15]: 3.64
- z-score [16]: 0.123 (inactive)
- composite z-score [17]: -0.225
- composite z-score [18]: -0.9
- composite z-score [19]: -0.0127
- composite z-score [20]: -0.232

Compound: C=CCC(OC(C)=O)[C@@H]1[C@@H](N(Cc2ccc(-c3cccc(C(F)(F)F)c3)o2)C(=O)Cc2ccc(OC)cc2)c2cc(OCCCO)ccc2N1C(=O)Cc1ccc(OC)cc1 (stereo not given in full)
- composite z-score [1]: -0.0741
- composite z-score [2]: 0.185
- composite z-score [3]: -0.0739
- composite z-score [4]: -0.118
- composite z-score [5]: -0.17
- composite z-score [6]: 0.783
- composite z-score [7]: -0.92
- z-score [8]: 0.0712 (inactive)
- composite z-score [9]: -0.239
- composite z-score [10]: -0.16
- composite z-score [11]: -0.0091
- z-score [12]: -0.816 (inactive)
- z-score [13]: -0.566 (inactive)
- z-score [14]: -0.918 (inactive)
- composite z-score [15]: -0.106
- z-score [16]: 1.48 (inactive)
- composite z-score [17]: -0.107
- composite z-score [18]: -0.239
- composite z-score [19]: -0.869
- composite z-score [20]: -0.178

Compound: OCCCc1cc[n+](Cc2cccc(OC(F)(F)F)c2)cc1
- composite z-score [1]: 0.451
- composite z-score [2]: 0.451
- composite z-score [3]: -0.085
- composite z-score [4]: -0.389
- composite z-score [5]: 0.272
- composite z-score [6]: 0.564
- composite z-score [7]: 1.47
- z-score [8]: 1.7 (inactive)
- composite z-score [9]: 0.676
- composite z-score [10]: -0.125
- composite z-score [11]: 1.54
- z-score [12]: -0.747 (inactive)
- z-score [13]: -3.01 (inactive)
- z-score [14]: 0.71 (inactive)
- composite z-score [15]: 3.24
- z-score [16]: -1.65 (inactive)
- composite z-score [17]: 0.2
- composite z-score [18]: 0.962
- composite z-score [19]: 1.04
- composite z-score [20]: -0.0084

Compound: C=C(C)[C@@H]1CC=C(C(O)C2C=CC3C(=O)N(Cc4ccccc4)C(=O)C3N2n2cnnc2)CC1 (stereo not given in full)
- composite z-score [1]: 0.29
- composite z-score [2]: 0.271
- composite z-score [3]: -0.0877
- composite z-score [4]: -0.215
- composite z-score [5]: -0.274
- composite z-score [6]: 0.485
- composite z-score [7]: 0.703
- z-score [8]: 0.225 (inactive)
- composite z-score [9]: 0.325
- composite z-score [10]: 0.208
- composite z-score [11]: -0.0461
- z-score [12]: -0.542 (inactive)
- z-score [13]: 0.312 (inactive)
- z-score [14]: 0.112 (inactive)
- composite z-score [15]: 1.3
- z-score [16]: -0.0792 (inactive)
- composite z-score [17]: 0.0864
- composite z-score [18]: -0.305
- composite z-score [19]: -0.191
- composite z-score [20]: -0.161
